IL1B secr inh: inflammasome signaling inhibition, IL-1 beta readout; THP-1 LPS/ATP IL-1B secretion, AlphaLISA, 16 h; active compounds read low; activity change, % at 57.5 µM; hit rate 4.7% among 360,000; AID 743279; in the data active = activity change below about -50%; inconclusive = mostly about -30% to -49%; note: % is set by controls: 0 for no effect and ±100 for the full control effect
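THP-1 cells pretreated 1 hr with compounds (up to 57.5 uM final), then stimulated with LPS (250 ng/mL final) plus ATP (1.25 mM final); secreted IL-1B measured by AlphaLISA after 16 hr, decreased signal indicating inhibition.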
TGFb inhibitor: TGF-b pathway inhibition. HepG2 CAGA-GFP TGF-b/SMAD3 reporter, GFP fluorescence, 18 h; TGF-beta stimulated, 500 pg/mL final. Potency, µM (series often up to 46.1 µM), inactives show at the highest dose activity, negative = inhibition, actives largely listed as inhibitors. hit rate 1.2% among 410,000. AID 588855; note: potency is the fitted concentration of half-maximal effect; % is set by controls: 0 for no effect and ±100 for the full control effect; nearly all actives have a fitted effect of over 65% in size
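HEPG2 CAGA-GFP, 1000 cells/well; 2 h settle, 37 C; cpd via pin tool; TGF-b 500 pg/mL final; 18 h, 37 C; GFP imaging ex488/em500-530; %Activity normalised to -TGF-b and +DMSO controls; CRC fit, curve class.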
DT40 TDP1 CPT: growth inhibition of DT40 Tdp1-/-;hTDP1 cells with camptothecin (screen for TDP1 inhibitors); AID 686979; chicken DT40 Tdp1-/-;hTDP1 cells + 20 nM CPT, ATP luminescence, 48 h; Potency, µM (titrated, usually from 46.2 µM), without a hit: at the highest dose activity change, negative = growth inhibition, most hits filed as inhibitors; hit rate 12% among 420,000; note: potency is the fitted concentration of half-maximal effect; % is set by controls: 0 for no effect and ±100 for the full control effect; nearly all actives have a fitted effect of over 55% in size
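Chicken DT40 Tdp1-/- cells stably complemented with human TDP1 were seeded at 400 cells/well in medium containing 20 nM camptothecin, exposed to pin-transferred compounds, and grown at 37 °C for at least 48 hr. Viability was read as ATP luminescence.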
DT40 TDP1 no CPT: qHTS for Inhibitors of human tyrosyl-DNA phosphodiesterase 1 (TDP1): qHTS in cells in absence of CPT | DT40 Tdp1-/- hTDP1 cells, no CPT, ATP luminescence, 48 h | Potency, µM (highest dose often 46.2 µM), without a hit: at the highest dose activity change, negative = growth inhibition, most hits filed as inhibitors | hit rate 15% among 420,000 | AID 686978, 2013; note: potency is the fitted concentration of half-maximal effect; % is set by controls: 0 for no effect and ±100 for the full control effect; nearly all actives have a fitted effect of over 55% in size
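Stably hTDP1-transfected Tdp1-null chicken DT40 cells were treated with library compounds minus camptothecin and grown for at least 48 hr at 37 °C, after which cellular ATP was quantified by luminescence.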
S-ASM inh: blocks human secretory acid sphingomyelinase. P17405. placental ASM, HMU-PC fluorogenic substrate, 60 min. Potency, µM (series often up to 57.5 µM), without a hit: at the highest dose activity change, negative = inhibition, actives largely listed as inhibitors. hit rate 0.006% among 340,000. AID 504937; note: potency is the fitted concentration of half-maximal effect
Target sequence (P17405 47-631 limits assumed): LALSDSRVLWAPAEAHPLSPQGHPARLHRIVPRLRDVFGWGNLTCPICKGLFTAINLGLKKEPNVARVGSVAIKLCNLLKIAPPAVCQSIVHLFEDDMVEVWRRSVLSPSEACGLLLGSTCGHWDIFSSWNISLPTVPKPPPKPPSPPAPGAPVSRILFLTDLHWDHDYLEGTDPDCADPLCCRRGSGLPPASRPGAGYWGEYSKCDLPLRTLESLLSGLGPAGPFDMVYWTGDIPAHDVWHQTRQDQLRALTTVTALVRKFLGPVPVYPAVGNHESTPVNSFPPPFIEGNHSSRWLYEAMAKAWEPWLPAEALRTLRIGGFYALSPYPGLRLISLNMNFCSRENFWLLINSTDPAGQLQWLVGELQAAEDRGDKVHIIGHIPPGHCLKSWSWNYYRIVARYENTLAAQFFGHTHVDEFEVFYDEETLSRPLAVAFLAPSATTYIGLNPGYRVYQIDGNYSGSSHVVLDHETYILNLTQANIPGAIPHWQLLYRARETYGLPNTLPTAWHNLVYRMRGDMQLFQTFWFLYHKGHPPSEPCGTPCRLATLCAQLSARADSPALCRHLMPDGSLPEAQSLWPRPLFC
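Steps: dispense placental human ASM, pin compound, wait 10 min at room temperature, add HMU-PC0 substrate at 9 uM final, incubate 60 min at 37 °C, add stop solution raising pH to 10, read fluorescence.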
HepG2 viability: HepG2 cytotoxicity, counter-screen for TGF-b inhibitors; hit rate 0.76% among 410,000; HepG2 CAGA-GFP viability, ATP luminescence, 18 h; Potency, µM (series often up to 46.1 µM), for inactives: at the highest dose activity change, negative = cytotoxicity, usual class: cytotoxic; note: potency is the fitted concentration of half-maximal effect
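CellTiter-Glo luminescence gave cytotoxicity after 18 hours at 37 degrees C. The cells were HepG2 CAGA-GFP in 1% FBS DMEM, stimulated with 500 pg/mL TGF-beta after compound addition. %Activity was normalised to no-cell wells (complete cell-killing) and DMSO (no toxicity), and curves were fitted and classified.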
Starred values were filed as active, the others as inactive; i = inactive; ? = inconclusive; nt = not tested or not shown; ! = a repeat was not active; [ ] = another dose, or the depositor's remark. In the library only some 19% were active in any assay of this set; here they are far more common. Unless noted, calls come from the whole dose curve; as a rule, active = well fitted curve in the direction sought with a large enough effect; inconclusive = small, poorly fitted or top-dose-only effect, or another doubt; inactive = no such curve, though single readings can be large; an effect the other way counts as inactive or inconclusive.

SMILES	IL1B secr inh	TGFb inhibitor	DT40 TDP1 CPT	DT40 TDP1 no CPT	S-ASM inh	HepG2 viability
Cc1nn(-c2ccccc2)c(C)c1NC(=O)COC(=O)C1CC(=O)N(CCc2ccccc2)C1 (centres undefined)	7.6	4.7%	11.8%	0.7%	2.1%	14.3%
COc1ccc(OC)c(CNC(=O)c2cc3c(=O)oc4ccc(C)cc4c3s2)c1	nt	1.0%	?	?	nt	6.4%
COc1ccc(C(=O)c2sc3nc(-c4ccccc4)ccc3c2N)cc1OC	15.0	-13.6%	16.4µM*	13µM*	-11.3%	-30.4%
Cc1ccc(Nc2cc(C)nc3c(C)cccc23)cc1	-88.3*	?	?	?	-1.1%	-21.2%
CCOC(=O)c1c(C)[nH]c(C)c1S(=O)(=O)NCCc1cccs1	-4.7	6.8%	5.7%	?	-1.3%	-8.9%
Cc1[nH]n(-c2ccccc2)c(=O)c1C=Nc1cnc2ccccc2c1	7.1	-22.5%	?	-25.8%	-8.5%	-46.2%
Cc1ccc(NS(=O)(=O)c2ccc(-n3cccn3)cc2)cc1F	-3.4	?	?	-18.9%	-5.8%	-27.6%
CC1CCN(c2nc3c(S(=O)(=O)c4ccc(Cl)cc4)nnn3c3ccsc23)CC1	nt	-7.5%	?	16.4µM*	nt	-2.4%
Cc1ccc(NC(=O)c2c(C)oc3ncnc(N4CCCCC4)c23)c(C)c1	nt	?	18.4µM*	?	nt	-24.4%
COc1ccc(C(CC(=O)NCc2ccccc2)N2Cc3ccccc3C2=O)cc1 (centres undefined)	nt	-8.0%	?	23.1µM*	nt	-15.3%
CC1(C)Cc2c(c(N3CCOCC3)nc3sc4c(NCc5ccco5)nnnc4c23)CS1	-60.3*	0.0%	20.6µM*	18.4µM*	-1.0%	13.9%
COc1cccc(NC(=O)CN(C)S(=O)(=O)c2ccc3c(c2)n(C)c(=O)c(=O)n3C)c1	4.1	0.0%	-19.1%	23.9%	-1.6%	5.5%
O=C(OCc1ccccc1)N1CCC2CC1c1c(Cl)cccc12 (centres undefined)	-9.2	-15.7%	?	18.4µM*	-0.4%	-29.1%
CCCCOc1ccc(NC2=NC3(CCCC3)N=C(N)N2)cc1	-28.2	15.2%	16.4µM*	16.4µM*	-6.8%	-27.8%
COc1cccc(OC)c1OCCN1CCC(C(=O)NC(c2ccc3c(c2)OCO3)c2ccccn2)CC1 (centres undefined)	-29.5	10.3%	-7.2%	-15.6%	nt	-27.3%
O=C(Nc1nc(-c2ccccc2)c(-c2ccccc2)o1)c1ccc(F)cc1	10.1	-27.6%	9.2µM*	8.2µM*	-9.2%	-33.7%
Cc1ccc(C(=O)Nc2c3c(nn2-c2ccccc2)CS(=O)(=O)C3)cc1C	?	6.3%	-11.2%	-12.1%	-1.1%	2.4%
COc1cccc(C2N(Cc3ccccc3)C(=O)C2(F)F)c1OC (centres undefined)	29.9	-15.8%	-23.8%	-9.0%	-0.1%	-15.5%
O=[N+]([O-])c1ccc(-c2ccc(/C=N/Nc3nc(N4CCCC4)nc(N4CCCC4)n3)o2)cc1	41.0	33.7%	14.6µM*	4.61µM*	-1.7%	-3.0%
COc1ccc(OC)c(S(=O)(=O)NCCCc2ccccc2)c1	15.6	-1.1%	23.7%	-6.5%	1.5%	-1.2%
COc1ccc(C(=O)CSc2n[nH]c(-c3ccncc3)n2)cc1[N+](=O)[O-]	17.5	-11.5%	-4.0%	-16.4%	-1.3%	-13.5%
CCCn1c(C)cc(/C=C(\C#N)C(=O)O)c1C	-10.2	-1.7%	8.1%	9.6%	2.6%	-11.1%
CCCC(=O)C1=C(c2ccc(C)cc2)N(C(=O)CCC)n2cnnc2S1	nt	?	?	16.4µM*	nt	20µM*
FC(F)(F)c1ccc(-c2cccc3c2C2CC3CCN2Cc2ccc3c(c2)OCO3)cc1 (centres undefined)	8.5	-17.8%	?	16.4µM*	nt	-23.2%
COc1ccc(Cc2noc(CN(C)Cc3ccc(-n4cccn4)cc3)n2)cc1OC	-14.7	-25.7%	?	20.6µM*	-2.0%	-24.2%
SMILES	IL1B secr inh	TGFb inhibitor	DT40 TDP1 CPT	DT40 TDP1 no CPT	S-ASM inh	HepG2 viability
CCCCN(C=O)c1c(CC)nc2c(OCC(=O)C(C)(C)C)cccn12	26.4	22.4%	?	-25.0%	nt	1.8%
Cn1ccnc1C1CCCCN1C(=O)c1cc(COc2ccc(F)cc2F)on1 (centres undefined)	-0.7	-5.8%	?	13µM*	1.7%	-28.3%
Cc1ccccc1-c1nc(CS(=O)(=O)CC(=O)Nc2cc(F)ccc2F)c(C)o1	16.6	?	?	20.6µM*	-19.7%	-19.6%
CC(C)c1ccc(CNc2nc(-c3ccco3)nn2S(=O)(=O)c2ccc3ccccc3c2)cc1	nt	-21.9%	?	?	nt	-4.7%
COCCNC(=O)CN(c1ccc(F)cc1)S(=O)(=O)c1ccc2c(c1)OCCO2	-2.6	28.4%	-6.3%	-13.5%	4.5%	-7.5%
CCCOc1ccc(C(=O)Nc2cccc(-c3nc4ccccc4[nH]3)c2)cc1	nt	?	nt	nt	nt	-8.3%
COc1ccc(S(=O)(=O)NC(=O)C2(C)CCN2C(=O)Cc2cccc3ccccc23)cc1 (centres undefined)	24.3	2.8%	4.2%	-5.2%	nt	4.9%
CNC(=O)COc1coc(CN2CCN(Cc3ccccc3)CC2)cc1=O	0.1	2.5%	8.1%	-0.8%	1.3%	-2.2%
Nc1ccc(-c2cnc(N)c(C(=O)c3cccnc3)n2)cn1	-91.2*	7.94µM*	1.84µM*	3.66µM*	3.9%	-19.2%
COC(=O)c1ccc(/C=C/c2ccc3cccc(OC)c3n2)cc1	-4.1	?	?	?	i	-34.9%
CCCCc1ccc(NC(=O)CSC2=C(C#N)C(c3ccco3)C3=C(CCCC3=O)N2)cc1 (centres undefined)	-86.0*	?	?	?	?	-21.6%
COCCn1ccc2c(OCC(=O)Nc3cccc(C(F)(F)F)c3)cccc2c1=O	nt	-19.7%	?	23.1µM*	nt	-22.3%
Cc1ccc(-c2nc(S(=O)(=O)c3ccc(C)cc3)c(N3CCCCC3)o2)cc1	nt	-3.1%	6.51µM*	7.31µM*	nt	-16.9%
COc1cc(CN2CCCC(c3nc(-c4ccncc4)ncc3-c3ccccc3)C2)ccc1O (centres undefined)	nt	nt	-8.8%[9.04 µM]	-5.4%	nt	nt
CC(CCc1ccc(O)cc1)NCCC(c1ccccc1)c1ccccc1 (centres undefined)	-29.5	?	?	5.17µM*	-0.6%	-88.0%
Cc1ccccc1N1CCN(Cc2c(C#N)c3ccccc3n2C)CC1	10.9	4.0%	18.4µM*	?	-8.7%	-7.3%
